Reference: the supplement of paper PMC10681739

The sequences below were run against T1, ETS1 (UniProt P14921) (assay: TF binding intensity (PBM fluorescence), negative control probe (arbitrary fluorescence units); higher = stronger binding).
T1 sequence: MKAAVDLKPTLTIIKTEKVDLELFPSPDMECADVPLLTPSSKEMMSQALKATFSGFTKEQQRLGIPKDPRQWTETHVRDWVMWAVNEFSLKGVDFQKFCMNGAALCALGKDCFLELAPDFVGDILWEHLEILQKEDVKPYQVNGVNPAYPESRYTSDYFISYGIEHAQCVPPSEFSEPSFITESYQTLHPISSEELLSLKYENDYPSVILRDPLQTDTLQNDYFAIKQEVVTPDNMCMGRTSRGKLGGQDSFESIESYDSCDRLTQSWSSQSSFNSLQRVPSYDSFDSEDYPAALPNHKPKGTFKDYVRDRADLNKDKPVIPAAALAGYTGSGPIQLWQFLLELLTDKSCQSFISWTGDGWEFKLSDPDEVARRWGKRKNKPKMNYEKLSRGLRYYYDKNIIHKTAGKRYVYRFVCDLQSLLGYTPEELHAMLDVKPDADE
Protocol: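 gcPBM negative-control 36-bp genomic probes lacking TF binding sites. Each was incubated with recombinant human ETS1 or RUNX1 alone and detected by antibody fluorescence. Values are medians over replicate spots (4 spots for the ETS1-RUNX1 arrays, 3 for the ETS1-ETS1 array). The probes sit in constant array flanks that are not printed.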
“AAATTCTGTAACCAGTGCTCTTGAGCTGCTTGCTGG (protein concentration 10 nM)” gave a TF binding intensity of 102. “CCTTTGTTAGTGATTTGTGGTAGCTAATGTCGTAAT (protein concentration 1 nM)” showed a TF binding intensity of 548. Work on “AGCCCGGGTGACTTGAGAGTAATTAATGTGCAAAGA (protein concentration 10 nM)” yielded a TF binding intensity of 106. With “CATCCCTCTGCCAGATGGAATTTGGAGATAAACCTC (protein concentration 10 nM)” the TF binding intensity was 130. For “GAGCAGGAGAAAATGTGTCTGAGAAAGAGCTAGGAG (protein concentration 10 nM)”, the TF binding intensity was 128. Sequence “AAGGTTCTGATTCCGAGTCCCCTGAGGTGGCAGTGG (protein concentration 10 nM)” has a TF binding intensity of 111. Sequence “CATTAGATTCTCATAAGGAGCATAACCTAGATCCCT (protein concentration 10 nM)” has a TF binding intensity of 104. Work on “TGGGACCTCCAGCATATGACAGTGGACTAAGGACTG (protein concentration 10 nM)” yielded a TF binding intensity of 113. In the case of “AAGTATTGTAGTTGTTGTGGTAAAAACAGATAGATA (protein concentration 1 nM)”, the TF binding intensity is reported as 529. “AAACTAATCAGAATTTAACATCATACATAAATGGCA (protein concentration 10 nM)” showed a TF binding intensity of 116. “ATTTGGGTTCCAGCCCGCTAGCCTGCCTTTTCTCAT (protein concentration 10 nM)” showed a TF binding intensity of 92.9. For “TATTTCACGCAAATAAGCAGTGACTGAGGACACAGT (protein concentration 10 nM)”, the TF binding intensity was 117. For “GGGTCTTGCCATTGAGAGGCAGGTGATGTGCTGTTT (protein concentration 10 nM)”, the TF binding intensity was 132. In the case of “TTCTTTGACTCACTATGCGGGTTGGTACATCTGGGG (protein concentration 1 nM)”, the TF binding intensity is reported as 476. “TGATTTCTTAAGCCAACCTCAAAAAAAAAAAAAGAG (protein concentration 1 nM)” gave a TF binding intensity of 596. “ATATATAGTAACCACATGATTAATAATAATAATGCA (protein concentration 10 nM)” was tested, and the TF binding intensity was 119. For “CCTATTAAATTCAGATTTGCAGTTTGTTTTTTATCA (protein concentration 10 nM)”, the TF binding intensity was 117. “AGGCCTGTAGCATTTAGCTGGCCTCTGAGGAATAAC (protein concentration 10 nM)” showed a TF binding intensity of 101. With “AATCCAATGGGGTTTCTGTGTAATTAATAACATCTA (protein concentration 10 nM)” the TF binding intensity was 120. Sequence “AATAAAGGTGAGGCAGTCCAGAGTATTTCAAAACGG (protein concentration 10 nM)” has a TF binding intensity of 116. In the case of “GAAATATGACAAAAAACCCCTATCCTATGATAAGTC (protein concentration 10 nM)”, the TF binding intensity is reported as 146. “GGCTGAGGTGTCTGTGTTGGCAGCAGGAGCCTCTCT (protein concentration 10 nM)” gave a TF binding intensity of 128. “GAGATGCAGCAGCGTCTCCCAGTCCTCACCGCGGCC (protein concentration 10 nM)” showed a TF binding intensity of 112. “ATATTCTCTTACATAACCACAGTACATTTATCAGCC (protein concentration 1 nM)” was tested, and the TF binding intensity was 573. “GAAGAGCAGGCCTGGCGTCTGCCCGTGCCAGTGTTT (protein concentration 10 nM)” gave a TF binding intensity of 102. Work on “ACTGCTTTTTCACACAGCATCTTAATTGGCCTGTTT (protein concentration 10 nM)” yielded a TF binding intensity of 118. Sequence “CTCCTAATTCTGCATGCAACACTCTCCAGAGAGCTG (protein concentration 10 nM)” has a TF binding intensity of 136. Work on “CCGGGACCCCGCCCCCGATCCCCGCCTACCGGGGCC (protein concentration 10 nM)” yielded a TF binding intensity of 209. “GGGGAAAATGAGCACAGGTGTGAAGCAGATCACAGG (protein concentration 10 nM)” showed a TF binding intensity of 170. “CTGAAATTAACCCAAAGGTTGTGTGTGGACCTCCCT (protein concentration 10 nM)” showed a TF binding intensity of 109. “AAATTTATCTGAGTCCAAAATCTCTCCCTTCAACCT (protein concentration 10 nM)” gave a TF binding intensity of 119. “TAATCCCAGCACTTTGGGAATCCAAGGCAGTCAAAT (protein concentration 10 nM)” gave a TF binding intensity of 94.8. “TTAACCTCTAGAAAAAGTAAATATTCAGCAATAGGA (protein concentration 10 nM)” gave a TF binding intensity of 103. With “GACCACAGGGACCCATGCCAGTCAGATAAAAATAAC (protein concentration 10 nM)” the TF binding intensity was 141. Work on “AATGAATCTGCATGAATAAAAGGGTCAACACAGCAG (protein concentration 10 nM)” yielded a TF binding intensity of 147. In the case of “GACATTTCGAGTAAGTGCGGTATACCAGTTAAAAAT (protein concentration 1 nM)”, the TF binding intensity is reported as 479. For “GCCTTGCCTTGGTCATGTTTGACTCTGCCTTCAACT (protein concentration 10 nM)”, the TF binding intensity was 146. Sequence “CAAGATCTCTAACCACACTCGTCTGTGGCACTTCTT (protein concentration 10 nM)” has a TF binding intensity of 118. “GTTAGAATGCAACCTTTTGACTTATATCTTTTCCCC (protein concentration 10 nM)” gave a TF binding intensity of 140. “AAACAAAGTAAGCTTTTAAGGACTCTGGTCAGAAAC (protein concentration 10 nM)” showed a TF binding intensity of 101.
